Measured potencies and affinities stand elsewhere. Inconclusive results are not listed. Activity calls are given as the source filed them. Unless noted, no rule for the calls is given here.
Tests used:
[1] = RMG-1 ovarian cancer cell viability loss – cherry-pick, dose response (AID 687029;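 active = signal drop whose fitted half-maximal concentration is at most twice the top valid dose, in every test run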;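 also: cells exposed to compound for 96 hours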)
[2] = IOSE-T80 viability loss, PAX8-independent line – cell-based, cherry-pick, selectivity assay for PAX8 inhibitor project, dose response (AID 687032;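 active = fitted half-maximal concentration for viability loss no higher than twice the top valid dose, in every repeat run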;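 also: cells exposed to compound for 96 h before reading; 0% = neutral control wells and -100% = 2 µM mitoxantrone kill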)
[3] = general cell-killing toxicity readout – plate reader, dry powder samples, cytotoxicity control for PAX8 inhibitor project, dose response (AID 743021)
[4] = IGROV1 cell killing – plate reader, dry powder samples, PAX8 inhibitor project, dose response (AID 743043);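 also: more negative means fewer viable cells or more cytotoxicity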
[5] = OVCAR-3 cell viability loss – plate reader, dry powder samples, PAX8 inhibitor project, dose response (AID 743044); details: max activity: at 35 µM, hits give low values unless noted
[6] = toxicity toward immortalized ovarian surface epithelium – cell-based, plate reader, dry powder samples, cytotoxicity control for PAX8 inhibitor project, dose response (AID 743045);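 also: 0% = neutral control median and -100% = positive control median; more negative values mean more cell killing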
[7] = A2780 cell killing – plate reader, dry powder samples, cytotoxicity control, dose response (AID 743046);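 also: 0% = neutral control wells and -100% = cytotoxic reference compound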
[8] = OVCAR8 cell viability loss – plate reader, dry powder samples, PAX8 project, dose response (AID 743197)
[9] = A549 cell cytotoxicity, dose response, cytotoxicity control, plate reader, cherry-pick, antagonist series (AID 743412);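 also: 0% = neutral control wells and -100% = positive control wells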
[10] = toxicity toward HepG2 liver cells – cell-based, plate reader, cherry-pick, antagonist series, cytotoxicity control, dose response (AID 743416);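 also: 0% = neutral control wells and -100% = positive control wells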

Measured: max activity

C[C@@H]1CCCCO[C@@H](CN(C)C(=O)Nc2ccc(C(F)(F)F)cc2)[C@H](C)CN([C@@H](C)CO)C(=O)c2cc(NC(=O)Nc3ccc(C(F)(F)F)cc3)ccc2O1
inactive: [1] | [2] | [3] | [4] | [5] -30.2% | [6] | [7] | [8]

C[C@H]1CN([C@@H](C)CO)S(=O)(=O)c2ccc(C#Cc3ccc(F)cc3)cc2O[C@H]1CN(C)C(=O)NC1CCCCC1
not listed: [5] | [9] | [10]
inactive: all other assays above

C[C@@H]1CN([C@H](C)CO)C(=O)c2cc(NC(=O)Nc3ccc(C(F)(F)F)cc3)ccc2O[C@@H](C)CCCCO[C@H]1CN(C)S(=O)(=O)c1ccc(F)cc1
inactive: [1] | [2] | [3] | [4] | [5] -20.5% [at 8 µM, hits give low values] | [6] | [7] | [8]

COc1ccc(CCN2C(=O)CSC2=S)cc1OC
inactive: [1] | [2] | [3] | [4] | [5] | [7]

C[C@H](CO)N1C[C@H](C)[C@H](CN(C)Cc2ccc(C(F)(F)F)cc2)OCCCC[C@H](C)Oc2ccc(NC(=O)CCC(F)(F)F)cc2C1=O
inactive: [1] | [2] | [3] | [4] | [6] | [7]

C[C@@H]1CN([C@@H](C)CO)C(=O)c2cc(NC(=O)Nc3ccc(F)cc3)ccc2O[C@@H](C)CCCCO[C@@H]1CN(C)Cc1ccc(C(F)(F)F)cc1
inactive: [1] | [2] | [3] | [4] | [6]

O=C(Nc1ccc(C(F)(F)F)cc1)Nc1ccc2c(c1)[C@H]1C[C@@H](CC(=O)N3CCc4ccccc4C3)O[C@H](CO)[C@H]1O2
inactive: [1] | [2] | [3] | [4] | [6] | [7]

C[C@@H]1CCCCO[C@H](CN(C)Cc2ccc(Cl)c(Cl)c2)[C@H](C)CN([C@@H](C)CO)C(=O)c2cc(NC(=O)Nc3ccc(C(F)(F)F)cc3)ccc2O1
inactive: [1] | [2] | [3] | [4] | [6] | [7]

C[C@@H]1CN([C@H](C)CO)C(=O)c2cc(NS(=O)(=O)c3ccc(Cl)cc3)ccc2O[C@@H](C)CCCCO[C@H]1CN(C)Cc1ccc(Cl)c(Cl)c1
not listed: [5] | [9] | [10]
inactive: all other assays above

C[C@@H]1CCCCO[C@@H](CN(C)Cc2ccc(Cl)c(Cl)c2)[C@H](C)CN([C@@H](C)CO)C(=O)c2cc(NC(=O)Nc3ccc(C(F)(F)F)cc3)ccc2O1
not listed: [5] | [9] | [10]
inactive: all other assays above

CCCN(C)C[C@H]1OCCCC[C@@H](C)Oc2ccc(NC(=O)Nc3ccc(C(F)(F)F)cc3)cc2C(=O)N([C@H](C)CO)C[C@H]1C
inactive: [1] | [2] | [3] | [4] | [5] 9.68% [at 1 µM, hits give low values] | [6] | [7] | [8]

O=C(Nc1ccccc1)N1CCCCN2[C@H](C1)[C@@H](c1ccc(C#Cc3ccccc3)cc1)[C@@H]2CO
inactive: [1] | [2] | [3] | [4] | [6] | [7]

O=C1/C(=C/c2cccc(Br)c2)SC(=S)N1CCC(=O)N(CCO)c1ccccc1
not listed: [8] | [9] | [10]
inactive: all other assays above

C[C@H]1CCCCO[C@@H](CN(C)Cc2ccc(Cl)c(Cl)c2)[C@@H](C)CN([C@@H](C)CO)C(=O)c2cc(NC(=O)Nc3ccc(C(F)(F)F)cc3)ccc2O1
inactive: [1] | [2] | [3] | [4] | [6]

CS(=O)(=O)Nc1ccc2c(c1)[C@@H]1C[C@H](CC(=O)NCc3ccc(Oc4ccccc4)cc3)O[C@@H](CO)[C@@H]1O2
not listed: [5] | [9] | [10]
inactive: all other assays above

C[C@@H]1CN([C@@H](C)CO)C(=O)Cc2cc(NC(=O)NC3CCCCC3)ccc2O[C@H]1CN(C)Cc1ccc(-c2ccccc2)cc1
inactive: [1] | [2] | [3] | [4] | [6]

CC1(C)CC(=O)c2sc(NC(=O)CCS(=O)(=O)c3ccccc3)nc2C1
inactive: [1] | [2] | [3] | [4] | [5] | [7]

C[C@@H]1CCCCO[C@H](CN(C)Cc2ccc3c(c2)OCO3)[C@@H](C)CN([C@@H](C)CO)C(=O)c2cc(NC(=O)Nc3ccc(C(F)(F)F)cc3)ccc2O1
inactive: [1] | [2] | [3] | [4] | [5] -12% | [6] | [7]

C[C@@H]1CCCCO[C@H](CN(C)C(=O)Nc2ccc(F)cc2)[C@@H](C)CN([C@@H](C)CO)C(=O)c2cc(NS(=O)(=O)c3ccc(Cl)cc3)ccc2O1
inactive: [1] | [2] | [3] | [4] | [6] | [7]

C[C@H]1CN([C@@H](C)CO)C(=O)c2c(c3ccccc3n2C)-c2ccccc2CO[C@@H]1CN(C)S(=O)(=O)c1cccc(F)c1
inactive: [1] | [2] | [3] | [4] | [5] -21.9% | [6] | [7]

C[C@H]1CN([C@@H](C)CO)S(=O)(=O)c2ccc(C#CC3CCCC3)cc2O[C@@H]1CN(C)Cc1cccnc1
inactive: [1] | [2] | [3] | [4] | [6] | [7]

C[C@@H]1CCCCO[C@H](CN(C)S(=O)(=O)c2ccc(Cl)cc2)[C@H](C)CN([C@@H](C)CO)C(=O)c2cc(NS(=O)(=O)c3ccc(F)cc3)ccc2O1
inactive: [1] | [2] | [3] | [4] | [5] -23.5% [at 8 µM, hits give low values] | [6] | [7] | [8]

C[C@@H]1CCCCO[C@H](CN(C)C(=O)Nc2ccc(C(F)(F)F)cc2)[C@@H](C)CN([C@@H](C)CO)C(=O)c2cc(NS(=O)(=O)c3ccccc3)ccc2O1
inactive: [1] | [2] | [3] | [4] | [5] 27.6% [at 0.26 µM, hits give low values] | [6] | [7] | [8]

C[C@@H]1CCCCO[C@H](CN(C)S(=O)(=O)c2ccc(Cl)cc2)[C@H](C)CN([C@@H](C)CO)C(=O)c2cc(N(C)C)ccc2O1
inactive: [1] | [2] | [3] | [4] | [5] 36.7% [at 16 µM, hits give low values] | [6] | [7] | [8]

Cc1ccccc1OCC(=O)Nc1cccc(C(=O)O)c1
not listed: [8]
inactive: all other assays above

C[C@H]1CCCCO[C@H](CN(C)C(=O)Nc2ccc(C(F)(F)F)cc2)[C@@H](C)CN([C@@H](C)CO)C(=O)c2cc(NS(=O)(=O)c3ccc(F)cc3)ccc2O1
inactive: [1] | [2] | [3] | [4] | [5] 19.1% [at 4.2 µM, hits give low values] | [6] | [7]

CC(C)CC#Cc1ccc2c(c1)O[C@H](CN(C)Cc1ccc(F)cc1)[C@H](C)CN([C@H](C)CO)S2(=O)=O
inactive: [1] | [2] | [3] | [4] | [5] 38.6% [at 2.1 µM, hits give low values] | [6] | [7]

C[C@H]1CN([C@@H](C)CO)C(=O)Cc2cc(NC(=O)Nc3ccc4c(c3)OCO4)ccc2O[C@@H]1CN(C)Cc1ccc(-c2ccccc2)cc1
inactive: [1] | [2] | [3] | [4] | [5] -22.8% [at 16 µM, hits give low values] | [6] | [7] | [8]

COc1ccc(S(=O)(=O)Nc2ccc3c(c2)CC(=O)N([C@H](C)CO)C[C@H](C)[C@@H](CN(C)Cc2ccc(C(F)(F)F)cc2)O3)cc1
inactive: [1] | [2] | [3] | [4] | [5] -8.3% [at 8 µM, hits give low values] | [6] | [7]

C[C@@H]1CCCCO[C@H](CN(C)Cc2ccc(Cl)c(Cl)c2)[C@@H](C)CN([C@@H](C)CO)C(=O)c2cc(NC(=O)Nc3ccc(C(F)(F)F)cc3)ccc2O1
inactive: [1] | [2] | [3] | [4] | [6] | [7]

C[C@H](CO)N1C[C@H](C)[C@@H](CN(C)C(=O)Nc2cccc3ccccc23)OCCCC[C@H](C)Oc2ccc(NC(=O)c3ccncc3)cc2C1=O
inactive: [1] | [2] | [3] | [4] | [5] -25.1% | [6] | [7] | [8]

C[C@@H]1CN([C@H](C)CO)C(=O)c2cc(NC(=O)CCC(F)(F)F)ccc2O[C@@H](C)CCCCO[C@@H]1CN(C)Cc1ccc(C(F)(F)F)cc1
inactive: [1] | [2] | [3] | [4] | [6]

Cc1noc(C)c1S(=O)(=O)Nc1ccc2c(c1)C(=O)N([C@@H](C)CO)C[C@H](C)[C@@H](CN(C)C(=O)Nc1ccc(C(F)(F)F)cc1)OCCCC[C@H](C)O2
inactive: [1] | [2] | [3] | [4] | [6] | [7]
